Measured values from PubChem BioAssay.
For some of these results: Results with a measured potency or affinity are listed apart. Active and inactive are the calls of the source. Unless noted, the rule behind the calls is not given here.

Assays:
[1] = antimalarial activity against Dd2 strain (AID 2302;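 active = growth inhibition above 50% at the single 2 µM test dose, taken to imply half-maximal potency below 2 µM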;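 note: 0% = DMSO untreated growth and 100% = chloroquine plus artemisinin killed control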); settings: P. falciparum Dd2 in RBCs, LDH growth readout, 72 h; at 2 µM; stronger effect = higher value
[2] = human hepatoma cell viability loss – ATP luminescence, cytotoxicity control for P. falciparum antimalarial project, primary screen (AID 2303;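 active = inhibition above 50%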;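 note: 0% = DMSO wells and 100% = digitonin-killed cells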); settings: HepG2 viability, 24-48 h, at 10 µM, stronger effect = higher value
[3] = molecular target: L-lactate dehydrogenase (Plasmodium falciparum (isolate CDC / Honduras)) (UniProt Q27743); assay: PfLDH activity inhibition – cell lysate, 3D7 strain, counter-screen for P. falciparum growth inhibition project (AID 2304);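 note: 0% = vehicle and 100% = reference inhibitor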; settings: P. falciparum 3D7 crude extract, LDH APAD/NBT absorbance; at 2 µM; stronger effect = higher value
[4] = inhibition of 3D7 malaria parasite growth – strain 3D7 (AID 2306);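 note: 0% = DMSO wells and 100% = chloroquine plus artemisinin control wells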; settings: P. falciparum 3D7 erythrocytic growth, LDH absorbance, 72 h; at 2 µM; stronger effect = higher value
[5] = molecular target: Calcium-dependent protein kinase 1 (Plasmodium falciparum (isolate 3D7)) (UniProt P62344); assay: PfCDPK1 kinase inhibitors, biochemical, TCAMS library (AID 1159585; cut-off not given, nearly all actives have IC50 up to about 0.98 µM;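 note: inhibitors leave more ATP so luminescence rises with inhibition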); settings: recombinant PfCDPK1, Kinase-Glo ATP depletion luminescence
[6] = molecular target: Plasmodium falciparum protein kinase 6 (PK6, PF3D7_1337100) (UniProt Q8IDW1); assay: PfPK6 kinase inhibitors, biochemical, TCAMS library (AID 1159586); settings: recombinant PfPK6, Kinase-Glo ATP depletion luminescence
[7] = molecular target: Protein kinase 7 (PK7), Plasmodium falciparum 3D7 (PF3D7_0213400) (UniProt Q7YTF7); assay: inhibition of Plasmodium PK7 catalytic activity – biochemical, TCAMS antimalarial set, Kinase-Glo luminescence (AID 1159587); settings: recombinant PfPK7, Kinase-Glo ATP depletion luminescence
[8] = molecular target: Calcium-dependent protein kinase 4 (Plasmodium falciparum (isolate 3D7)) (UniProt Q8IBS5); assay: PfCDPK4 kinase inhibitors, biochemical, TCAMS library (AID 1159588; cut-off not given, nearly all actives have IC50 up to about 0.91 µM); settings: recombinant PfCDPK4, Kinase-Glo ATP depletion luminescence
Calcium-dependent protein kinase 4 (Plasmodium falciparum (isolate 3D7)), sequence (Q8IBS5 whole entry, looked up): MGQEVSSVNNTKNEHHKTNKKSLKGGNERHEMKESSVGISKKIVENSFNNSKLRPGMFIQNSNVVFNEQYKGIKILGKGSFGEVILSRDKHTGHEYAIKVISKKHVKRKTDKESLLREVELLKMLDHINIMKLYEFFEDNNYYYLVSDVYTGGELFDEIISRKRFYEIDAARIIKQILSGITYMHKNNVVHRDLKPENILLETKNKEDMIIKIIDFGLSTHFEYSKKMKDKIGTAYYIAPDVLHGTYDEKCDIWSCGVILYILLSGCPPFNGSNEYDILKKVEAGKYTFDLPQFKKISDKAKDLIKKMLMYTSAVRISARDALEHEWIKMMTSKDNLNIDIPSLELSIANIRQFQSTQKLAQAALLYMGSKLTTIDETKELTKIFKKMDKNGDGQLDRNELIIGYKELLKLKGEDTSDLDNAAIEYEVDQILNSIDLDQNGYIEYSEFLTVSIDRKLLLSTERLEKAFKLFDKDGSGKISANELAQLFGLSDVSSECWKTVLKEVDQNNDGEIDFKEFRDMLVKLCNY

Protein kinase 7 (PK7), Plasmodium falciparum 3D7 (PF3D7_0213400), sequence (Q7YTF7 1-343): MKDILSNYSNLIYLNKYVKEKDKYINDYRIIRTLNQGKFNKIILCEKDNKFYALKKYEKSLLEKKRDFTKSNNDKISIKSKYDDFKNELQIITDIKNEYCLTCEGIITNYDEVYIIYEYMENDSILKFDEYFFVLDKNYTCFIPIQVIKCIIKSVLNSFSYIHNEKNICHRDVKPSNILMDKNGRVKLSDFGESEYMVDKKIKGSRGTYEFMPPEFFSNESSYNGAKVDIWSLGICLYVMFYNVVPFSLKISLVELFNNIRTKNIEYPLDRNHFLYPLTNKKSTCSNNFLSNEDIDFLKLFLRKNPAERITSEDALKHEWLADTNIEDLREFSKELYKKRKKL
Calcium-dependent protein kinase 1 (Plasmodium falciparum (isolate 3D7)), sequence (P62344 whole entry, looked up): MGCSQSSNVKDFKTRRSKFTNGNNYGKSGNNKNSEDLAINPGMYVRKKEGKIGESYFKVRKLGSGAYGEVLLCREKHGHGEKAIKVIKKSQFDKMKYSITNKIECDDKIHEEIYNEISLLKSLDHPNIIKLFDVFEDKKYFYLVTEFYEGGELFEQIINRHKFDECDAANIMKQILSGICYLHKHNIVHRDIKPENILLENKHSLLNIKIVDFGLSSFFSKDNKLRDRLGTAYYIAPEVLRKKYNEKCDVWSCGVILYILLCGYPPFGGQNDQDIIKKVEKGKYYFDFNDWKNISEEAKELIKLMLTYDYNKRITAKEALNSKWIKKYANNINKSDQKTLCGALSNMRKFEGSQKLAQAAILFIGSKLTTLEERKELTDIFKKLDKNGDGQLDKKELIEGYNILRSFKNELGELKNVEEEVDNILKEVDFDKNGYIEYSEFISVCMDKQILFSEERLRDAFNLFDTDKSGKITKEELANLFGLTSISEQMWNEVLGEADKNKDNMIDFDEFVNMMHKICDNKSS
Plasmodium falciparum protein kinase 6 (PK6, PF3D7_1337100), sequence (Q8IDW1 1-305): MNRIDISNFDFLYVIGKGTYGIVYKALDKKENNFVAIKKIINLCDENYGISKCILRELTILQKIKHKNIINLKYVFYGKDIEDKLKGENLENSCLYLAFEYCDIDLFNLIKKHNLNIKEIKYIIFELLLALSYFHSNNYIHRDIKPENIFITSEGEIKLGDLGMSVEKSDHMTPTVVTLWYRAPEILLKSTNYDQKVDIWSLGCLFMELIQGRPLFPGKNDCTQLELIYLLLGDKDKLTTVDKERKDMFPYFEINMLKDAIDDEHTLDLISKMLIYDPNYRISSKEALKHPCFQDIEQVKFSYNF
L-lactate dehydrogenase (Plasmodium falciparum (isolate CDC / Honduras)), sequence (Q27743 whole entry, looked up): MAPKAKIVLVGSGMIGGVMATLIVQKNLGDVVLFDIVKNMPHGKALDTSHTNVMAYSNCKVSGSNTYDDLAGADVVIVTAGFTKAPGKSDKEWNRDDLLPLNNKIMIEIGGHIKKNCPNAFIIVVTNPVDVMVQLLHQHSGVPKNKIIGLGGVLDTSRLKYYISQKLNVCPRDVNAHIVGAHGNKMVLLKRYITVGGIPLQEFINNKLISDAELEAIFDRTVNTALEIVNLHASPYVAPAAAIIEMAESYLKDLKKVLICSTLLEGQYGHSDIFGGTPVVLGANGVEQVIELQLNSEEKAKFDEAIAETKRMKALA

CC(=O)Nc1ccc(OCCCN(Cc2ccccc2OC(F)(F)F)c2ccc(C(F)(F)F)c(C#N)c2)c(Cl)c1
active: growth inhibition [1] 80% | growth inhibition [4] 91%
inactive: inhibition [2] 5% | inhibition [3] 0% | outcome [5] | outcome [6] | outcome [7] | outcome [8]

CC(C(=O)OCCOCn1cnc2c(=O)[nH]c(N)nc21)N(C)C(=O)OC(C)(C)C (stereo not given)
active: growth inhibition [4] 87%
inactive: growth inhibition [1] -1% | inhibition [2] 28% | inhibition [3] 2% | outcome [5] | outcome [6] | outcome [7] | outcome [8]

CCOC(=O)c1ccc(NC(=O)Nc2cccc(-c3ccc(-c4nc5ccc(F)cc5[nH]4)cc3)c2)cc1
active: growth inhibition [1] 97% | growth inhibition [4] 101%
inactive: inhibition [2] 40% | inhibition [3] 1% | outcome [5] | outcome [6] | outcome [7] | outcome [8]

O=c1[nH]c2ccc3[nH]cccc3c2c1C=Nc1ccc(N2CCN(CCO)CC2)cc1
active: growth inhibition [1] 55% | growth inhibition [4] 86%
inactive: inhibition [2] 34% | inhibition [3] -6% | outcome [5] | outcome [6] | outcome [7] | outcome [8]

Cn1nc(-c2cccc(CNCc3ccccc3)c2)c2cnc(NC3CCCC3)nc21
inactive: growth inhibition [1] 11% | inhibition [2] 5% | inhibition [3] 1% | outcome [5] | outcome [6] | outcome [7] | outcome [8]
active: growth inhibition [4] 85%

O=S(=O)(NCCN1CCCC1)c1cccc(-c2cccc(CNCc3ccccc3)c2)c1
active: growth inhibition [1] 73% | growth inhibition [4] 97%
inactive: inhibition [2] 32% | inhibition [3] -7% | outcome [5] | outcome [6] | outcome [7] | outcome [8]

Cc1ccc(O)cc1Nc1ccnc2ccc(C(C)(C)C)cc12
inactive: inhibition [2] 6% | inhibition [3] 3% | outcome [5] | outcome [6] | outcome [7] | outcome [8]
active: growth inhibition [1] 100% | growth inhibition [4] 100%

CCc1cc2c(O)c([N+](=O)[O-])c(=O)oc2cc1OCCCCCOc1cc2oc(=O)c([N+](=O)[O-])c(O)c2cc1CC
inactive: growth inhibition [1] 0% | inhibition [2] 11% | inhibition [3] -1% | outcome [5] | outcome [6] | outcome [7] | outcome [8]
active: growth inhibition [4] 99%

CCCCNC(=O)[C@H](CC1CCCCC1)NC(=O)c1ccc(O)c(-c2cccc(C(F)(F)F)c2)c1
inactive: inhibition [2] -8% | inhibition [3] 0% | outcome [5] | outcome [6] | outcome [7] | outcome [8]
active: growth inhibition [1] 86% | growth inhibition [4] 98%

CC(C)(C)c1ccc2nc(-c3ccc(/C=C/C(=O)NCc4cccc(C(F)(F)F)c4)cc3)[nH]c2c1
inactive: growth inhibition [1] 11% | inhibition [2] 31% | inhibition [3] -16% | outcome [5] | outcome [6] | outcome [7] | outcome [8]
active: growth inhibition [4] 93%

CN(C)Cc1ccc(-c2cc3ncnc(Nc4ccc(OCc5cccc(F)c5)c(Cl)c4)c3s2)[nH]1
active: growth inhibition [1] 87% | inhibition [2] 53% | growth inhibition [4] 99%
inactive: inhibition [3] 6% | outcome [5] | outcome [6] | outcome [7] | outcome [8]

CCCCCn1c(Sc2ccc(C#N)c([N+](=O)[O-])c2)nnc1-c1cccc(Cl)c1
active: growth inhibition [1] 75% | growth inhibition [4] 95%
inactive: inhibition [2] 4% | inhibition [3] -2% | outcome [5] | outcome [6] | outcome [7] | outcome [8]

CO/C(=C\C=C\c1cc2cc(Cl)c(Cl)cc2[nH]1)C(=O)NCCCN1CCN(c2ccc(OC)cc2)CC1
active: growth inhibition [4] 99%
inactive: growth inhibition [1] 44% | inhibition [2] 40% | inhibition [3] -7% | outcome [5] | outcome [6] | outcome [7] | outcome [8]

COc1ccc2ncc(F)c(CCN3C[C@H](CNCc4ccc5c(n4)NC(=O)CS5)[C@H](O)C3)c2c1
inactive: growth inhibition [1] 34% | inhibition [2] -3% | inhibition [3] -3% | outcome [5] | outcome [6] | outcome [7] | outcome [8]
active: growth inhibition [4] 92%

CCCCN1Cc2c(n(CC(=O)Nc3ccccc3)c3cc(-c4ccccc4)nn3c2=O)C1=O
inactive: inhibition [2] 1% | inhibition [3] -1% | outcome [5] | outcome [6] | outcome [7] | outcome [8]
active: growth inhibition [1] 60% | growth inhibition [4] 92%

N#Cc1ccc(-n2cc(C(=O)Nc3ccc4c(c3)CCN(C3CCC3)CC4)c(C(F)(F)F)n2)cc1
inactive: inhibition [2] 37% | inhibition [3] -2% | outcome [5] | outcome [6] | outcome [7] | outcome [8]
active: growth inhibition [1] 99% | growth inhibition [4] 102%

O=C(Nc1ccccc1)Nc1ccc(-c2cccc(-c3nc4ccc(C(F)(F)F)cc4[nH]3)c2)cc1
active: growth inhibition [1] 73% | inhibition [2] 59% | growth inhibition [4] 101%
inactive: inhibition [3] 4% | outcome [5] | outcome [6] | outcome [7] | outcome [8]

O=C(NCc1cccc(CN2CCOCC2)c1)c1cc(Br)cc(N2CCN(c3ccncc3)CC2)c1
active: growth inhibition [4] 99%
inactive: growth inhibition [1] 29% | inhibition [2] 25% | inhibition [3] -2% | outcome [5] | outcome [6] | outcome [7] | outcome [8]

Cc1cc(C(=O)Nc2ccc3c(c2)CCN3C2CCN(Cc3cc(F)cc(F)c3F)C2)no1 (stereo not given)
active: growth inhibition [1] 96% | growth inhibition [4] 95%
inactive: inhibition [2] -5% | inhibition [3] 0% | outcome [5] | outcome [6] | outcome [7] | outcome [8]

O=c1c(Br)c(C(F)(F)F)[nH]c2ccc(Oc3ccccc3)cc12
inactive: growth inhibition [1] 17% | inhibition [2] 6% | inhibition [3] 0% | outcome [5] | outcome [6] | outcome [7] | outcome [8]
active: growth inhibition [4] 91%
